Results from PubChem BioAssay (NCATS).
Results filed as inconclusive are left out. Activity calls are given as the source filed them. Calls follow the shape of the dose curve; as a rule, active = well fitted inhibition curve with a large enough effect; inconclusive = small, poorly fitted or top-dose-only effect; inactive = flat fitted curve, though single readings scatter.

Assays:
Experiment in all cases: qHTS profiling for inhibitors of Plasmodium falciparum proliferation (AID 504749); also: nearly all actives have a fitted effect of over 60% in size
Conditions in all cases: P. falciparum in erythrocytes, SYBR Green DNA, 72 h; series mostly up to 28.7 µM
7G8 = system: 7G8
Procedure, shortened: (§1)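 P. falciparum-infected erythrocytes (0.3% parasitemia, 2.5% hematocrit) incubated with compound 72 h at 37 C, 5% CO2. Parasite DNA detected by SYBR Green after lysis, overnight at room temperature; normalised to 0.29 uM artemisinin and DMSO.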

AS120 = system: AS120
Procedure, shortened: as §1

ATS189 = system: ATS189
Procedure, shortened: as §1

CP185 = system: CP185
Procedure, shortened: as §1

CP192 = system: CP192
Procedure, shortened: as §1

CP201 = system: CP201
Procedure, shortened: as §1

CP203 = system: CP203
Procedure, shortened: as §1

CP238 = system: CP238
Procedure, shortened: as §1

CP247 = system: CP247
Procedure, shortened: as §1

CP268 = system: CP268
Procedure, shortened: as §1

CP286 = system: CP286
Procedure, shortened: as §1

CP291 = system: CP291
Procedure, shortened: as §1

CP305 = system: CP305
Procedure, shortened: as §1

CP335 = system: CP335
Procedure, shortened: as §1

DIV30 = system: DIV30
Procedure, shortened: as §1

GB4 = system: GB4
Procedure, shortened: as §1

P94_40 = system: P94_40
Procedure, shortened: as §1

TAB109 = system: TAB109
Procedure, shortened: as §1

TAB113 = system: TAB113
Procedure, shortened: as §1

W2 = system: W2
Procedure, shortened: as §1

Measured: Potency
Potency is read from the fitted curve at half-maximal effect.

C=C[C@@H]1CN2CC[C@H]1C[C@H]2[C@H](O)c1ccnc2ccccc12
active: 7G8 158 nM | AS120 891 nM | ATS189 794 nM | CP185 1260 nM | CP192 953 nM | CP201 1510 nM | CP203 675 nM | CP238 1410 nM | CP247 2240 nM | CP268 1200 nM | CP286 794 nM | CP291 675 nM | CP305 757 nM | CP335 757 nM | DIV30 757 nM | GB4 169 nM | P94_40 398 nM | TAB109 178 nM | TAB113 501 nM | W2 338 nM

C[C@@H](Cc1ccc(O)cc1)NC[C@@H](O)c1cc(O)cc(O)c1
inactive: 7G8 | AS120 | ATS189 | CP185 | CP192 | CP201 | CP203 | CP238 | CP247 | CP268 | CP286 | CP291 | CP305 | CP335 | DIV30 | GB4 | P94_40 | TAB109 | TAB113 | W2

O=C1C[C@@H]2OCC=C3CN4CC[C@]56c7ccccc7N1[C@@H]5[C@@H]2[C@H]3C[C@H]46 (tested in a mixture with another compound)
active: W2 6750 nM

C[C@@H]1O[C@@H](O[C@H]2C[C@@H](O)[C@@]3(CO)[C@H]4[C@H](O)C[C@]5(C)[C@@H](C6=CC(=O)OC6)CC[C@]5(O)[C@H]4CC[C@@]3(O)C2)[C@@H](O)[C@H](O)[C@H]1O
inactive: 7G8 | AS120 | ATS189 | CP185 | CP192 | CP201 | CP203 | CP238 | CP247 | CP268 | CP286 | CP291 | CP305 | CP335 | DIV30 | GB4 | P94_40 | TAB109 | TAB113
